Measurements reported in ChEMBL document CHEMBL3988442, “University of Dundee, Small-Polar-MMV Screening Library” (2021).
Out of some 48,000 compounds screened, about 13,000 (27%) showed an effect of 50% or more. Some of the results follow.

tested on: Wolbachia pipientis; experiment: Anti-Wolbachia Cell-Based Screen; format: functional; parameters: scale not given: in the data most compounds retested in dose-response had high values; details: 5 µM

SMILES	Percent Effect [%]
CC(C)NC(=O)N1CCC2(C1)CN(c1ccsc1)C(=O)CN2C.O=C(O)C(F)(F)F (configuration not stated)	-13.82
Cc1ccc(NC2CCN(C(=O)CCc3ccccc3)CC2)nn1	109.9
Cc1cc(N2CCOCC2)ccc1NC(C)c1nc(C(C)(C)C)no1 (configuration not stated)	111.3
O=C(CCn1ccc2ccccc21)N1CCN(Cc2cccnc2)CC1	-2.767
COc1cnc(N2CCCN(Cc3ccc(F)cc3)CC2)nc1	0.06599
CN(Cc1cnn(C)c1)C(=O)CN1CCCCC1Cn1cncn1 (configuration not stated)	-1.261
Cc1cc(NC(=O)N2CCN(C)CC2C)n(Cc2ccccc2)n1 (configuration not stated)	-3.69
CCN(CC)C(=O)Cn1ccc2cc(NC(=O)C3CC3)ccc21	-9.83
O=C(C1CC1)N1CCC2(CCN(Cc3cccc(F)c3)CC2)CC1.O=C(O)C(F)(F)F	10.09
Cc1nccn1-c1cccc(C2CCCN(C3CCCCC3)C2)n1 (configuration not stated)	-27.27
O=C(Nc1cnccn1)[C@@H]1COC[C@H]2CN(c3ncc(F)cn3)C[C@H]21	-14.05
CCn1cc(-c2nn3c(C(C)C)nnc3s2)c(C)n1	106.3
O=C1CC(C(=O)NCc2ccccc2Oc2ccccc2F)CCN1 (configuration not stated)	91.68
CN(C)C(=O)c1cn[nH]c1C1(C)CCN(c2ncccn2)CC1	98.94
CC(C1CC1)N(CC(=O)NC(=O)NC1CC1)C1CC1 (configuration not stated)	-6.692
O=C(c1ccc(O)cn1)N1CCOC(c2ccc(Cl)c(Cl)c2)C1 (configuration not stated)	-8.844
Cc1nc(CN2CCC(NS(C)(=O)=O)CC2)co1	-13.72
CC(C)(C)c1noc(OCC(=O)NCC(F)(F)F)n1	4.463
CN(Cc1cc2n(n1)CCNC2)Cc1cc(-c2ccccn2)no1	-13.42
COCC(=O)N[C@H]1C[C@@H](Cc2cc(CN3CCCCC3)on2)C1(C)C	11.93
Cc1ccc(-c2cc(-c3nc(CN4CCN(C)CC4)no3)n[nH]2)cc1	-2.901
COc1cccc(F)c1-c1nc2c([nH]1)c(C1CC1)nn2C	3.42

SMILES	Percent Effect [%]
CC(C)C(Sc1nnnn1C1CC1)C(=O)NCc1cccnc1 (configuration not stated)	0.8079
O=C(O)C(F)(F)F.O=C(c1ccco1)N1C[C@@H]2CCN(c3cccnc3)C[C@@H]2C1	15.12
Cc1cccc(CSc2ncc(Br)c(C(=O)O)n2)c1	160.3
CSCC[C@@H](CO)n1ccnc1-c1nccn1C	-1.218
CS(=O)(=O)N1CCCC(C(=O)Nc2cnn(Cc3ccc(Cl)cc3)c2)C1 (configuration not stated)	106.8
CC(C)N1CCOC(CC(=O)N2CCCN(Cc3ccncc3)CC2)C1 (configuration not stated)	108.1
CCS(=O)(=O)N1CCC2(CC1)CC(OCC1CC1)CO2 (configuration not stated)	-14.92
CCOC(=O)NC(CNC(=O)c1cccnc1SC)CC(C)C (configuration not stated)	-1.757
Cc1cc(NC(=O)CNC(C)(C)c2nc(C)c(C)s2)no1	-14.55
O=C(Cc1ccccc1)NCCNCc1cccc(O)c1	87.97
C[C@@H]1CN(C2(C(=O)N3CCSCC3)Cc3ccccc3C2)C[C@H](C)O1	1.613
CCN1CCC(CC(=O)N[C@H](C(=O)O)c2cccc(F)c2F)CC1	0.01063
O=C(Cn1ccnc1)N1C[C@@H]2CC[C@H](Oc3ccc(Cl)cc3)[C@@H]2C1	109.7
c1cncc(O[C@H]2COCCN(CC3CC3)C2)c1	-6.13
Cc1ncsc1CN1CC2(CCCC2)CC1=O	-13.29
COc1ccc(C(=O)N2CCC3(CC2)c2ccccc2[C@@H](N)[C@@H]3O)cc1	-1.286
COC(=O)c1ccc(OCC(=O)N(C)Cc2ccsc2)c(OC)c1	0.9882
CCCc1cc(NCCn2cccn2)n2ncnc2n1	-13
Cn1ccnc1CN1CCN(CC(=O)NCC(F)(F)F)CC1	1.598
Cc1ccc(C(=O)N2CCO[C@H]3[C@H](OCCN(C)C)CC[C@@H]32)o1.O=C(O)C(F)(F)F	8.027
Cc1cnc(CN(C)C2CCN(CC(=O)N(C)c3nccs3)C2)o1 (configuration not stated)	-8.119
CCOC(=O)c1coc(N2CCN(Cc3cc(C)cc(C)c3)C(=O)C2)n1	-24.84

SMILES	Percent Effect [%]
COCC1CC2(CCN(Cc3nc(C)cs3)CC2)CO1 (configuration not stated)	102
Cc1nn(C)c(C)c1C1CCCN1CC(=O)Nc1ccncc1 (configuration not stated)	1.396
O=C(CCn1cncn1)N1CCC2(CC1)[C@H](O)C[C@@H]2OCCO	-12.21
CCS(=O)(=O)Nc1ccn(Cc2cccc(Cl)c2)n1	-21.52
CCn1ccnc1CNCC1CCCN1c1cccnn1 (configuration not stated)	-7.119
CS(=O)(=O)NCC1CCCN(Cc2ccc(F)c3cccnc23)C1 (configuration not stated)	-1.722
Cc1ccsc1CN1CC[C@H]2OCC[C@@]2(C(=O)N2CCCO2)C1.O=C(O)C(F)(F)F	103.7
CCN(C)C(=O)c1cc(-c2cn(C(C)C)cn2)n2ccccc12	4.681
COc1ccc(Cl)cc1C(=O)N1C[C@@H](NC(=O)N(C)C)[C@H](C(C)C)C1	96.11
COCCNC(=O)NCCn1nc(C(F)(F)F)n(C)c1=O	0.0676
O=C1NCC2(CCCN(C(=O)c3ccc4c(c3)CCCO4)CC2)O1 (configuration not stated)	15.15
CC(C)C(=O)N1CCC12CCCN(C(=O)c1ccccc1)C2 (configuration not stated)	-15.79
CCN1CCN(c2ccc(F)cc2C(C)NCc2noc(C)n2)CC1 (configuration not stated)	6.672
CC(=O)Nc1nc(C(=O)NC(C)c2ccc(C#N)cc2)cs1 (configuration not stated)	80.7
O=C(NCc1cccnc1)[C@H]1C[C@@H]2CCN(c3ccncn3)C[C@H]2O1.O=C(O)C(F)(F)F.O=C(O)C(F)(F)F	98.22
Cc1nc(CN2C(=O)CCC23CCN(Cc2ccoc2)CC3)cs1.O=C(O)C(F)(F)F.O=C(O)C(F)(F)F	99.35
O=c1[nH]c(NCc2cccc(-c3ccccc3)c2)nc2c1CCNC2	-0.2023
COCCN1CCC2(COCCN(Cc3ccc4c(c3)OCO4)C2)C1.O=C(O)C(F)(F)F.O=C(O)C(F)(F)F (configuration not stated)	1.486
O=C(O)C(F)(F)F.O=C(O)C(F)(F)F.O=C(O)c1cc2c(nc1N1CCOCC1)CCN(C1CCOC1)CC2 (configuration not stated)	-7.215
CC(=O)Nc1ncc(S(=O)(=O)N2CCOCC2)s1	-0.8414
NC(=O)CSc1ccccc1NC(=O)C1CCCC1	99.94
Cc1ccc(CN2C[C@H](C(=O)N3CCCCO3)[C@@H]3CCO[C@@H]3C2)o1.O=C(O)C(F)(F)F	-4.524

SMILES	Percent Effect [%]
CCC(CNC(=O)c1ccc(C(N)=O)cc1)Oc1cccc(F)c1 (configuration not stated)	-8.287
N#CCSCCCN1CCC(C(=O)N2CCCCCC2)CC1	2.389
CC(C)CCN(C(=O)c1cc2c([nH]c1=O)CCCC2=O)C1CC1	-4.935
COCCN1CCc2ncc(CNc3cc(N(C)C)ncn3)n2CC1	-5.126
CC(C)c1nccn1C1CCCN(C(=O)c2cnn(C)c2C2CC2)C1 (configuration not stated)	-1.568
COc1ccc(N2CCN(C[C@@H](C)CO)CC2=O)cc1	-31.81
CS(=O)(=O)c1snnc1C1CCN(Cc2cccnc2)CC1	133.5
O=C(NCCn1ccnc1)c1ccn(-c2cccc(F)c2)n1	3.245
Cn1nc(C2CN(C(=O)c3ccncc3)C2)c2nccnc21	104.9
CCOCC1CN(Cc2ccco2)Cc2ccnn2C1 (configuration not stated)	-17.9
COCC(=O)N1CCC2(CCC2NC(=O)c2ccn(C)c2)CC1 (configuration not stated)	-13.3
CCC(=O)N1CCC2(CC1)CC(N1CCOCC1)c1cc(C)ccc12.O=C(O)C(F)(F)F (configuration not stated)	0.6162
CN1C(=O)C2(CCN(C(=O)c3ccccc3)CC2)c2cc(F)ccc21.Cl	-1.303
COc1ccnc(N(C)Cc2ccccc2OC(F)(F)F)n1	-0.2691
C=C(C)CN1CCC(NC(=O)Nc2cc(C(N)=O)ccc2OC)CC1	-10.13
CCOc1cc([C@@H]2N[C@H](c3nccs3)Cc3ccsc32)ccc1OC	100.4
O=C(O)C(F)(F)F.O=C(O)C(F)(F)F.O=C(O)C(F)(F)F.c1cncc(C[C@H]2[C@H](N3CCOCC3)CCN2Cc2cccs2)c1	-5.101
Cc1cccc(C(C(=O)N(C)CCc2cn[nH]c2)N(C)C)c1 (configuration not stated)	-40.91
Cc1cccc(C(=O)NCc2ccc(N3CCCCC3)nc2)n1	-4.595
CS(=O)(=O)NCc1cncc2c1CCN(C(=O)c1cccnc1)C2.Cl.Cl	94.15
COc1cccc2c1N(Cc1nc(C3CC3)no1)CCC2	-12.66
CC(Cc1ccco1)NC(=O)CSc1nnc[nH]1 (configuration not stated)	-0.3206

SMILES	Percent Effect [%]
O=C(NCCn1ccnc1)N1CCCC1c1ccsc1 (configuration not stated)	8.592
Nc1nccc(N2CCCC(CO)(CCOc3ccccc3)C2)n1 (configuration not stated)	-20.36
CN(C)S(=O)(=O)N1CC[C@]2(C[C@H](OCc3ccncc3)CO2)C1.O=C(O)C(F)(F)F	20.75
COCc1nc(C(=O)N2CCCC(n3ccnc3C)C2)cs1 (configuration not stated)	95.68
Cc1cccnc1[C@H](C)NC(=O)c1cccc(CC2CCNCC2)c1	-20.86
Cc1cc2[nH]c(CN3CCOC(c4ccc(F)cc4)C3)cc(=O)n2n1 (configuration not stated)	-0.7414
CC1c2ncc(Cn3cncn3)n2CCN1C1CCOCC1.O=C(O)C(F)(F)F (configuration not stated)	-16.95
Cc1cc(C)cc(OCCN(C)Cc2cscn2)c1	-4.131
CC(C)CN1C(=O)C2(CCN(Cc3nccs3)C2)c2ccccc21.O=C(O)C(F)(F)F (configuration not stated)	21.56
COCC1CN(Cc2ccc(OC)cc2)S(=O)(=O)c2cnccc2O1 (configuration not stated)	99.8
CC(C)OCCS(=O)(=O)c1ccccc1C#N	-1.71
O=C(NCc1ccnc(C2CCCOC2)n1)c1cccs1 (configuration not stated)	112.2
O=c1n(CCSCc2ccccc2Cl)nc2ccccn12	6.647
COc1ccc(-c2ccoc2)cc1CNC1CCCC1	10.39
CN(C)C(=O)NCc1cc2n(n1)CCCN(CC1CCCNC1)C2 (configuration not stated)	-1.604
O=C(CN1C(=O)CCCc2sccc21)NC1CCc2nccn2C1 (configuration not stated)	-8.511
COc1ccc(CC(=O)N2CCC(c3nnc4n3CCC4)CC2)cc1F	-6.133
C[C@@H]1CN(C2(C(=O)N3CC[C@H](O)C3)Cc3ccccc3C2)C[C@H](C)O1	3.055
O=C(N1CCCC1)N1Cc2nccn2CC(Cn2ncccc2=O)C1 (configuration not stated)	113.1
